# Source: PubChem BioAssay (National Center for Advancing Translational Sciences (NCATS))
# This is a sample that favours compounds with a hit; in the whole collection about 10% have one here.
# HP1b chromo inh – inhibitors of HP1-beta chromodomain binding to methylated histone tails; P83916; AlphaScreen HP1-beta / biotin-H3K9me3 peptide binding; Potency, µM (titrated, usually from 114 µM), most hits filed as inhibitors; 390,000 compounds, 0.56% hits; AID 540317; also: nearly all actives have a fitted effect of over 70% in size
# Target sequence (P83916 whole entry, looked up): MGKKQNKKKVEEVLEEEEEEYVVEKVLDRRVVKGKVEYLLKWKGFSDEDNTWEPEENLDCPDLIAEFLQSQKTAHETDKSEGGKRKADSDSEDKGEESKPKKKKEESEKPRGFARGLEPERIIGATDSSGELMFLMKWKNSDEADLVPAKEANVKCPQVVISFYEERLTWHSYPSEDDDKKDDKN
#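 HP1-beta protein (50 nM final) preincubated 30 min at room temperature with biotinylated H3(1-18)K9me3 peptide (50 nM) in PBS pH 7.4, 0.01% Tween-20, then compound added for 30 min. AlphaScreen streptavidin donor/nickel chelate acceptor beads (10 ug/mL final), 30 min dark, luminescence read.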
# G9a block – inhibitors of human histone lysine methyltransferase G9a | Potency, µM (titrated, usually from 102 µM), actives largely listed as inhibitors | 350,000 compounds, 8.8% hits | G9a H3K9 monomethylation, AlphaScreen, 2 h; also: nearly all actives have a fitted effect of over 75% in size
# Target sequence (Q96KQ7 913-1193 limits assumed): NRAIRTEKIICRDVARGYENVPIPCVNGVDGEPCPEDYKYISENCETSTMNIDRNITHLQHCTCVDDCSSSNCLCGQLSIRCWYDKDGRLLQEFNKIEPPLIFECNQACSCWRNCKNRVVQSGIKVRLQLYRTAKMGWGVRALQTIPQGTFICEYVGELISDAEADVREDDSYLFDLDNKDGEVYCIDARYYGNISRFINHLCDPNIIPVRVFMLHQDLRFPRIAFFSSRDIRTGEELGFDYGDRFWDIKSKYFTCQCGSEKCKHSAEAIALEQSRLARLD
#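 Enzyme 20 nM + cpd, 15 min RT; add b-H3K9 pep 500 nM / SAM 20 uM; 2 h RT; anti-H3K9me1 Ab 0.5 ug/mL + SA donor / anti-rabbit acceptor beads 20 ug/mL each, 10 min; AlphaScreen read.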
# JMJD2A Tudor – JMJD2A Tudor domain (human) inhibition. Potency, µM (titrated, usually from 114 µM), actives largely listed as inhibitors. O75164. AlphaScreen JMJD2A-Tudor / H3K4me3 peptide binding. 390,000 compounds, 4.4% hits; also: nearly all actives have a fitted effect of over 50% in size
# BAZ2B block – blocks human BAZ2B. Q9UIF8. Potency, µM (series often up to 114 µM), actives largely listed as inhibitors. AlphaScreen BAZ2B-H3K14Ac peptide displacement. 360,000 compounds, 4.4% hits; also: nearly all actives have a fitted effect of over 60% in size
#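 BAZ2B (50 nM) with biotin-H3(5-23)K14Ac peptide (50 nM) in PBS pH 7.4, 0.01% Tween-20, preformed 30 min, then compound 30 min at room temperature; top concentration 110uM. AlphaScreen streptavidin donor/nickel chelate acceptor beads (10 ug/mL final), 20 min dark, signal read.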
# Six1-Eya2 blk – blocks human Six1 binding to Eya2 | Q15475+O00167 | 360,000 compounds, 0.56% hits | AlphaScreen GST-Six1/His-Eya2 binding, biochemical; hits give low values | AID 651725 | activity change, % (concentration not given with the values); in the data active = activity change below about -65%; inconclusive = mostly about -30% to -63%
#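 Homogeneous AlphaScreen proximity assay pairing GST-Six1 with His-tagged Eya2 (added as 5X mix: 250 nM and 500 nM) in 50 mM Tris pH 8.0, 300 mM NaCl, 1 mM TCEP. Glutathione donor and nickel acceptor beads; 1 h, 37 °C, dark.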
# CtBP-E1A blk – CtBP/E1A binding inhibition | AlphaScreen GST-E1A/His-CtBP binding, 1536-well; hits give low values | AID 651724 | activity change, % (concentration not given with the values) | 340,000 compounds, 0.49% hits; in the data active = activity change below about -65%; inconclusive = mostly about -30% to -63%
#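 AlphaScreen with 125 nM GST-E1A and 125 nM His-CtBP (5X stocks) in Tris pH 8.0, 300 mM NaCl, BSA, Tween 20, TCEP. Compounds preincubated 2 h at 37 deg C, then glutathione donor/nickel acceptor beads added for 1 h at 37 deg C in dark.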
# Numbers stand for hits; n = inactive; u = inconclusive; x = not tested or not shown; ! = not active in a repeat; [ ] = another dose, or the depositor's remark. Unless noted, calls follow the shape of the dose curve; as a rule, active = well fitted inhibition curve with a large enough effect; inconclusive = small, poorly fitted or top-dose-only effect; inactive = no such curve, though single readings can be large or run the other way.
SMILES,HP1b chromo inh,G9a block,JMJD2A Tudor,BAZ2B block,Six1-Eya2 blk,CtBP-E1A blk
Cc1ccc(C(=O)CC2(O)C(=O)N(Cc3ccccc3)c3ccc(Br)cc32)cc1 (centres undefined),n,n,n,n,x,x
O=C(/C=C/c1ccccc1)c1cc(Br)ccc(=O)c1O,u,13µM,56µM,45µM,n,n
Cc1ccccc1C(=O)NC(=S)Nc1ccccc1C(=O)O,n,20µM,n,n,n,n
Cc1nc2nc(SCc3c(F)cccc3Cl)nn2c(C)c1Cc1ccccc1,n,n,n,n,x,x
C[C@H](NC(=O)c1cc2c(cn1)[nH]c1ccccc12)C(=O)O,28µM,1.4µM,45µM,50µM,n,n
Cc1ccc(NC2CC(=O)N(c3ccc(C)cc3)C2=O)cc1 (centres undefined),n,n,n[11.4 µM],n,n,n
COc1cc(NC(=O)NCCn2nnc3cc(S(=O)(=O)N(C)C)ccc32)cc(OC)c1,n,n,n,n,x,x
CN(C)c1ccc(C(CNC(=O)COc2ccc(Cl)cc2)N2CCCC2)cc1 (centres undefined),n,50µM,n,35µM,n,x
CC(=O)N1c2c(cc(Br)cc2S(=O)(=O)N2CCN(C(=O)c3ccco3)CC2)CC1C (centres undefined),n,u,22µM,n,n,n
CC(C)NC(=S)NN=C1c2ccccc2-c2ccccc21,n,n,n,n,n,n
CC1=C(C#N)C(=O)N(C2CCS(=O)(=O)C2)C(=O)/C1=C\c1ccc(C)o1 (centres undefined),x,20µM,x,45µM,x,x
COCCCN1C(=O)C(=O)/C(=C(/O)c2ccc(S(=O)(=O)N3CCCCC3)cc2)C1c1cccc(OC)c1 (centres undefined),n,45µM,n,n,n,x
CCCCC(=O)Nc1cccc(NC(=S)NC(=O)C(C)C)c1,n,28µM,u,n,n,n
CCOC(=O)c1ccc(NC(=O)c2ccc3c(c2)CCN3S(=O)(=O)c2ccc(Cl)cc2)cc1,n,n,n,n,x,x
COc1ccc(CN2CCc3ccccc3C2)c(OC)c1,u,n,2.82µM,u,n,n
CCOC(=O)c1cc(-c2ccc(N)cc2)sc1N,n,u,44.7µM,31.6µM,n,n
CCCc1cc(C(=O)Nc2c(C)nn(Cc3c(Cl)cccc3Cl)c2C)no1,n,n,n,n,x,x
COC(=O)c1ccc(C2c3c(oc4ccccc4c3=O)C(=O)N2c2nc(C)c(C(=O)OC)s2)cc1 (centres undefined),n,u,n,n,x,x
CS(=O)(=O)Nc1ccc(C2=NN(C(=O)c3ccco3)C(c3ccco3)C2)cc1 (centres undefined),n,x,n,u,n,n
Cc1ccc(/C=C/C(=O)c2ccccc(=O)c2O)cc1C,u,28µM,79µM,71µM,n,n
CCOc1ccc(NC(=O)c2nn(C)c3c2CS(=O)(=O)c2ccccc2-3)cc1,n,u,n,n,x,x
O=C(O)CCCn1cc(NC(=O)COc2ccccc2F)cn1,n,n,79µM!,n,n,n
O=C(NC1(C(F)(F)F)N=C(c2ccccc2)N(Cc2ccccc2)C1=O)c1ccc(F)cc1 (centres undefined),n,n,n,n,x,x
CCOC(=O)C1=C(C)NC(=O)NC1c1ccc(N(CC)CC)cc1 (centres undefined),n,44.7µM,u,n,n,n
COc1ccc(-c2noc(-c3ccc(N4CCCC4)c([N+](=O)[O-])c3)n2)cc1,n,n,n,n,x,x
SMILES,HP1b chromo inh,G9a block,JMJD2A Tudor,BAZ2B block,Six1-Eya2 blk,CtBP-E1A blk
CCOC(=O)c1oc2c(c1C)/C(=N/O)CCC2,n,n,n,n,-83,n
COC(=O)/C=C1\SC(=NC(=O)c2ccc(C)cc2)NC1=O,n,28.2µM,n,u,n,n
COc1ccc2c(c1)cc(CNc1ccc(OC)c(OC)c1)c(=O)n2CC(=O)Nc1ccccc1C,n,u,n,n,x,x
Cc1cc(N2CCN(c3ccccc3Cl)CC2)n2cc(-c3ccccc3)nc2n1,n,50µM,u,u,n,n
CCOC(=O)c1sc(NC(C)=O)nc1C,u,u,n,n,n,n
O=C(/C(=N/N=C/c1ccc(O)c(O)c1)c1ccccc1)c1ccccc1,u,31.6µM,25.1µM,39.8µM,n,n
CCOC(=O)C1CCC(CN(Cc2cccc(Br)c2)S(=O)(=O)c2ccc(Cl)cc2)CC1 (centres undefined),n,n,n,n,x,x
CC(C)C(C)NC(=O)COC(=O)C1CCN(S(=O)(=O)c2ccc3c(c2)OCCO3)CC1 (centres undefined),n,50µM,n,n,n,n
COc1ccc(S(=O)(=O)c2c(SC)nn(CC(=O)Nc3ccc(C)c(Cl)c3)c2N)cc1,n,n,n,n,x,x
CN1CCc2c(sc3c2C(=O)NC(c2ccc(C(C)(C)C)cc2)N3)C1 (centres undefined),n,8.9µM,u,n,x,x
CCOC(=O)CC(=O)Nc1ccccc1C(=O)O,n,u,n,n,n,n
COCC(C)NC(C(=O)Nc1cccc(C(C)=O)c1)c1ccccc1 (centres undefined),n,n,n,n,n,n
CCCc1cc(C(=O)Nc2sc3c(c2C#N)CCC3)no1,n,40µM,n,n,n,n
Cc1ccc(N2C(=O)C(CC(=O)Nc3cccc(F)c3)N(C3CC3)C2=O)cc1 (centres undefined),n,44.7µM,n,n,n,n
CC(=O)C1=C(C)NC(SCC(=O)c2ccc(-c3ccccc3)cc2)=C(C#N)C1c1cccnc1 (centres undefined),x,16µM,x,n,x,x
Cc1ccc(C(=O)Nc2ccc(S(=O)(=O)Nc3cnc4ccccc4n3)cc2)cc1,n,50µM,n,n,n,n
Cc1ccc(NC(=O)Cn2c(O)c(N=NC(N)=O)c3ccccc32)cc1,n,n,n,n,n,n
COc1ccc(Cl)cc1Nc1nc(N)c2ccccc2n1,n,79.4µM,n,n,n,n
CCN(CC)S(=O)(=O)c1cccc(C(=O)NC2=NCCS2)c1,n,50.1µM,n,n,n,n
COc1ccc(Br)cc1CNC(=O)c1nn(-c2ccc(C)cc2)c(=O)c2c1c1ccccc1n2C,n,n,n,x,x,x
COc1ccc(OC)c2sc(N(CCN(C)C)C(=O)/C=C/c3cccs3)nc12,n,x,u,n,n,n
N=C1/C(=C\c2ccc(OC(=O)c3ccco3)cc2)C(=O)N=C2SC=NN12,n,n,u,x,n,n
O=C(CN1CC(=O)Oc2ccccc21)OCC(=O)c1cccc(Br)c1,n,44.7µM,39.8µM,8.91µM,-82.5,u
CCOc1ccc(N2CC(C)Cn3c2nc2c3c(=O)n(CC(=O)O)c(=O)n2C)cc1 (centres undefined),n,n,n,n,x,x
Cc1cccc2c1-c1sc(C(=O)N(C)c3cccc(Cl)c3)cc1CO2,n,n,n,n,x,x
CCOC(=O)c1ccc(NS(=O)(=O)c2cc3c(cc2C)NC(=O)CO3)cc1,n,50µM,u,n,n,n
